Composite z-score and z-score data for 14 compounds are collected here from PubChem BioAssay.

SMILES strings stand for the structures. Active and inactive are the calls of the source.

The subject of assay [1] is PRMT1 (protein arginine N-methyltransferase 1). In words: small molecules binding arginine methyltransferase PRMT1 – biochemical, small-molecule microarray, 635 nm fluorescence, primary screen (AID 1088).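 Note: binding of Prmt1 protein to compounds spotted on small-molecule microarray slides.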 Conditions: higher = more signal.
Assay [2] is described as follows: growth effects on S. cerevisiae YJM789 – YJM789 clinical isolate, OD600, 24 h, basal, primary screen (AID 1089).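 Note: growth of clinical yeast isolate S. cerevisiae YJM 789 seeded 1000 cells per well; test concentration not given here.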 To be noted: higher = more signal, called active from +8 up or from −8 down.
The nature of assay [3]: S. pombe growth modifiers, basal conditions – strain 972, OD600, 24 h, no modulator, primary screen (AID 1090).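 Note: basal condition with compound alone and no growth modifier present; test concentration not given here.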 Conditions: S. pombe 972 growth, higher = more signal, called active from +8 up or from −8 down.
Assay [4] in a line: budding yeast growth modifiers under rapamycin – strain BY4716, OD600, 96 h, primary screen (AID 1091). Note: test concentration not given here. To be noted: S. cerevisiae BY4716 + rapamycin, higher = more signal, called active from +8 up or from −8 down.
Assay [5] deals with Torsin-1A-interacting protein 2 (Homo sapiens) (UniProt Q8NFQ8). In words: small molecules binding lysate-expressed LULL1 – cell lysate, human LULL1 lysate, 635/667 nm fluorescence, primary screen (AID 1092).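 Note: probe is lysate of COS7 cells overexpressing human LULL1; score merges per-feature 667 nm fluorescence with signal-to-noise.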 To be noted: small-molecule microarray, hLULL1 lysate binding, 635 nm fluorescence; higher = more signal.
A short description of assay [6]: optical density change of DRC41 E. coli – strain DRC41, OD650, 24 h, E. coli filamentation project, primary screen (AID 1093).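 Note: MC1000 strain lacking acrAB efflux and sulA so SOS filamentation is blocked; test concentration not given here.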 Conditions: E. coli DRC41 growth, higher = more signal, called active from +8 up or from −8 down.
Assay [7] in a line: probe aLefty2 binding to arrayed compounds – biochemical, biotinylated probe, 635/667 nm fluorescence, primary screen (AID 1094).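 Note: score merges spot fluorescence near 667 nm with spot signal-to-noise ratio.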 To be noted: small-molecule microarray, higher = more signal.
In assay [8] the test system is Noggin (protein binding on small-molecule microarray). In words: small molecules binding Noggin protein – biochemical, 635/667 nm fluorescence, primary screen (AID 1095).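 Note: score merges 667 nm feature fluorescence with signal to noise over triplicate slides.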 Conditions: 635 nm fluorescence, higher = more signal.
The target in assay [9] is Neurogenic locus notch homolog protein 3 (Homo sapiens) (UniProt Q9UM47). The assay can be described thus: small molecules binding NOTCH3 protein – biochemical, 635/667 nm fluorescence, primary screen (AID 1096). Conditions: small-molecule microarray, 635 nm fluorescence, higher = more signal.
Assay [10] can be described thus: probe aEGFR binding to arrayed compounds – biochemical, biotinylated probe, 635/667 nm fluorescence, primary screen (AID 1097).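 Note: probe is a biotinylated anti-EGFR antibody binding compounds printed on slides; score combines fluorescence near 667 nm and signal to noise of each spot.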 Conditions: small-molecule microarray, higher = more signal.

Sequence of Neurogenic locus notch homolog protein 3 (Homo sapiens) (Q9UM47 whole entry, looked up): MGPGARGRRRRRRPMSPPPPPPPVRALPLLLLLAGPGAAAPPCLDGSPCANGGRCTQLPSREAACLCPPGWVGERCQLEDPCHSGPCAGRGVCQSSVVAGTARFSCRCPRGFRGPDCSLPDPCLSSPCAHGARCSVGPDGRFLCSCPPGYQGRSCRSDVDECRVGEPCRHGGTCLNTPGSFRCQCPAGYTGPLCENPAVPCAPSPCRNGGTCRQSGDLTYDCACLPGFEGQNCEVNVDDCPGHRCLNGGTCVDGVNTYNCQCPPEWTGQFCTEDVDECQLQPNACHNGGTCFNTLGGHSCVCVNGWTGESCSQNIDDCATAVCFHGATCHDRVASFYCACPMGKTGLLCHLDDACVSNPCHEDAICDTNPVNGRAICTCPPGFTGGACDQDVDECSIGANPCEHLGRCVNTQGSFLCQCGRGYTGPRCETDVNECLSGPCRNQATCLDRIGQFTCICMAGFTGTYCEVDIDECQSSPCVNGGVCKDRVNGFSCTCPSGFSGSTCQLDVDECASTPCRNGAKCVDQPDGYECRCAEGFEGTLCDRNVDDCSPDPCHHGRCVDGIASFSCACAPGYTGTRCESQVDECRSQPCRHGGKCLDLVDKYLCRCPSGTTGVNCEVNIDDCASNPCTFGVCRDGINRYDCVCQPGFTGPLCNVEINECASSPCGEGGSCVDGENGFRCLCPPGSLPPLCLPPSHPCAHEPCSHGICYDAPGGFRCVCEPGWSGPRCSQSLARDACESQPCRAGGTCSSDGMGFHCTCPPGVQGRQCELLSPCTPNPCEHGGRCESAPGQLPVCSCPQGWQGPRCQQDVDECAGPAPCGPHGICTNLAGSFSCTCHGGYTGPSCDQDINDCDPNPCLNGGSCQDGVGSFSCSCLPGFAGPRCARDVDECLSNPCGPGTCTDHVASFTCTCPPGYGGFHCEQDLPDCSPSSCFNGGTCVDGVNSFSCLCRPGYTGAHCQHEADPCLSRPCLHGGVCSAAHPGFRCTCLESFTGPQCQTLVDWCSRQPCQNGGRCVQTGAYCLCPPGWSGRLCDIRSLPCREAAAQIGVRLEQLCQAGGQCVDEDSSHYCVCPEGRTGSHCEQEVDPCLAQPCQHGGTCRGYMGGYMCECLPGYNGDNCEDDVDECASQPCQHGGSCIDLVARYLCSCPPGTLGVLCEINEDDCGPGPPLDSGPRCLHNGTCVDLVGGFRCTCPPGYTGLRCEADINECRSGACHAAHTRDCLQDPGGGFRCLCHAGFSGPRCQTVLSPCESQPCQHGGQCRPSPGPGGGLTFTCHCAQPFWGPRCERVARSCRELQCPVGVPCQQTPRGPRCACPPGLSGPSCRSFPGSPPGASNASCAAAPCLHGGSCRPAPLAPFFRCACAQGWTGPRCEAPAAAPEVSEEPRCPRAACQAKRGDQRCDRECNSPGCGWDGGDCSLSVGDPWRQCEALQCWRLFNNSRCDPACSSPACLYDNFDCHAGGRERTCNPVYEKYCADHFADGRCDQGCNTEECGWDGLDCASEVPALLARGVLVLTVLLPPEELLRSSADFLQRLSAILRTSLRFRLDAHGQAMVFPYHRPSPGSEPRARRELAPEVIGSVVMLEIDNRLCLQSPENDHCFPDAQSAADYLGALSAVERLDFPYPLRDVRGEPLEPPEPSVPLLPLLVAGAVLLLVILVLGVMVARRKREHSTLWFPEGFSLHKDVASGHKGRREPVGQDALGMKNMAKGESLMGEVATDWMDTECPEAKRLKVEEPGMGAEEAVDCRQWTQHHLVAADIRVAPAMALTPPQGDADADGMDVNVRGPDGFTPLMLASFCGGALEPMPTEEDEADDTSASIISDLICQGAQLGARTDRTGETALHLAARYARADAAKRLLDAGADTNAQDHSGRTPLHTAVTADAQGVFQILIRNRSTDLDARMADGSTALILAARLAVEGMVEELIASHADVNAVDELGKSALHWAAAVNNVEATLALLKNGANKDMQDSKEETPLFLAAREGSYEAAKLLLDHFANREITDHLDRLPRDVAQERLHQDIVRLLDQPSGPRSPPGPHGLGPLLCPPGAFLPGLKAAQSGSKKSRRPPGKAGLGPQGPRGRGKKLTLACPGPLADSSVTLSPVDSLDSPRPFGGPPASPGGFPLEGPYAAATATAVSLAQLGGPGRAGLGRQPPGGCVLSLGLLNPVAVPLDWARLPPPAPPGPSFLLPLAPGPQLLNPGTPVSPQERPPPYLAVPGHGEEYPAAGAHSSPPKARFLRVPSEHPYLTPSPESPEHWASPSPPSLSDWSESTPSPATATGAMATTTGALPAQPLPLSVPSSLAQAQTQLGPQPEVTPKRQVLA
Sequence of Torsin-1A-interacting protein 2 (Homo sapiens) (Q8NFQ8 whole entry, looked up): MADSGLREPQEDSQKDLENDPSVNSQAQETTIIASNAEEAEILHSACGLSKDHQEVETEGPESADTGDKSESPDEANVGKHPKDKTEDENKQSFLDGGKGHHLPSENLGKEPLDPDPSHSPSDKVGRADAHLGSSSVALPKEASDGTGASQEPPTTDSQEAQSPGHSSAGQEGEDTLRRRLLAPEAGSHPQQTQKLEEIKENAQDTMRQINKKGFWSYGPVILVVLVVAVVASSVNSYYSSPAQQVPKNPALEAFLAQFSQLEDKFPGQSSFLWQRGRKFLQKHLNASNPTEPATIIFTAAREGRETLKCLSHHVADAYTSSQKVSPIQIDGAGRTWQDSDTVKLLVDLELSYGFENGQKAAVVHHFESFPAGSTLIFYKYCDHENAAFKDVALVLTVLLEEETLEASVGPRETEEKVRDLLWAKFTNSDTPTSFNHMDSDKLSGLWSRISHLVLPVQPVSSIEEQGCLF

As for `O=C1O[C@@H](c2ccccc2)[C@@H](c2ccccc2)N2[C@@H](c3ccccc3OCCO)[C@]3(C(=O)Nc4ccccc43)[C@@H](C(=O)NC[C@H](O)c3ccccc3)[C@H]12`, the composite z-score is 1.4 in assay [1]; 2.69 in assay [5]; -0.139 in [7]; -0.84 in [8]; -0.359 in [9]; -0.207 in [10]. Besides, the z-score in [2] was 2.62 (inactive); in assay [3] it was 1.68 (inactive); in [4], 5.71 (inactive); in assay [6], -0.467 (inactive).

Turning to `COC(=O)C1(Cc2ccccc2)C=C2C(=C(c3ccccc3)C(=O)C2C)CN1` (stereo not given), the composite z-score in [1] is -1.24; in [5] it was 1.29; in assay [7], 1.32; in assay [8], -1.58; in assay [9], 0.885; in assay [10], 1.29. For the same compound, the z-score is -0.175 (inactive) in assay [2], -0.183 (inactive) in assay [3], 0.269 (inactive) in [4] and -0.749 (inactive) in [6].

For `O=C1OCC=C[C@H]2OC34C=CCN(c5ccc(Cl)cc5)C(=O)[C@H]3N(CCCCCO)C(=O)[C@@H]4[C@@H]12` (stereo not given in full), the composite z-score in assay [1] is -0.449; in assay [5] it was 2.58; in assay [7], -0.117; in assay [8] it was -1.64; in assay [9] it was -0.68; in assay [10], -0.208. The z-score is -0.984 (inactive) in assay [2], -1.03 (inactive) in assay [3], -0.497 (inactive) in assay [4] and 1 (inactive) in assay [6].

For `COC(=O)c1c(CC[C@@H](CO)NC(=O)N[C@H](Cn2cc(-c3ccccc3C)nn2)C(C)C)oc(C(C)=O)c1C(=O)OC`, the composite z-score is -0.469 in assay [1]; -0.351 in assay [5]; -0.29 in [7]; -0.0001 in assay [8]; -0.465 in assay [9]; -0.218 in assay [10]. Further, the z-score is -0.147 (inactive) in [2], -0.644 (inactive) in [3], 0.467 (inactive) in assay [4] and 0.537 (inactive) in [6].

`CN1C(=O)C2C=CC(C(O)c3c(F)cccc3Cl)N(Nc3ccccc3)C2C1=O` (stereo not given): the composite z-score was found to be 1.04 in [1]; 3.44 in [5]; 0.244 in assay [7]; 0.0319 in [8]; 1.07 in assay [9]; 0.0562 in assay [10]. For the same compound, the z-score was -0.0908 (inactive) in assay [2], 1.19 (inactive) in assay [3], 0.437 (inactive) in assay [4] and -0.757 (inactive) in [6].

As to `COC(=O)[C@@]1(Cc2ccc(F)cc2)[C@H]2c3cc(C(=O)N4CCCC4)n(CCF)c3C[C@H]2CN1C(=O)c1ccccc1`, the composite z-score in assay [1] was -0.195; in [5], 3.13; in [7] it was 1.49; in [8], -0.258; in assay [9] it was 1.13; in assay [10] it was 0.879. In addition, the z-score in assay [2] was -0.496 (inactive); in assay [3] it was -0.202 (inactive); in [4], -0.0254 (inactive); in assay [6] it was 0.164 (inactive).

Turning to `COCCCNC(=O)[C@@]1(Sc2ccc(C)cc2)CC(=O)N(C2Cc3ccccc3C2)[C@@H]1c1ccc(CO)cc1I`, the composite z-score in assay [1] is -0.649; in assay [5] it was -0.165; in assay [7], -0.0441; in [8], -1.39; in assay [9] it was -1.16; in [10], -0.251. The z-score in assay [2] was -0.881 (inactive); in assay [3], -1.79 (inactive); in assay [4], 1.43 (inactive); in assay [6] it was -0.421 (inactive).

Turning to `CCOC(=O)C[C@H]1[C@H](OC(=O)c2ccc(-c3ccccc3)cc2)[C@@H](NC(=O)c2ccc3ccccc3c2)c2cc(OCCCO)ccc2N1C(=O)c1ccc2ccccc2n1`, the composite z-score was 1.15 in [1]; 1.47 in assay [5]; -0.0358 in [7]; 0.372 in assay [8]; 0.895 in assay [9]; 0.0167 in assay [10]. The z-score was -0.72 (inactive) in assay [2], -0.918 (inactive) in [3], 0.592 (inactive) in assay [4] and -0.56 (inactive) in assay [6].

Take `[N-]=[N+]=Nc1ccccc1[C@@H]1OC(c2ccc(OCCCO)cc2)=N[C@]1(CCS(=O)(=O)c1ccccc1)C(=O)NCCN1CCOCC1`: the composite z-score was 1.55 in assay [1]; 3.15 in assay [5]; 0.383 in assay [7]; 0.038 in assay [8]; 0.808 in [9]; 0.354 in assay [10]. The z-score in [2] is -0.564 (inactive); in assay [3] it was -0.727 (inactive); in assay [4] it was 0.519 (inactive); in assay [6], 0.0992 (inactive).

In the case of `O=C(NC1CC1)[C@@H]1c2ccccc2C(=O)N(Cc2ccccc2)[C@H]1c1ccc(CO)cc1`, the composite z-score is 0.449 in [1]; 2.63 in assay [5]; -0.479 in assay [7]; -0.43 in assay [8]; -0.0341 in [9]; -0.366 in assay [10]. Further, the z-score is 0.763 (inactive) in [2], 0.109 (inactive) in assay [3], 0.0225 (inactive) in assay [4] and 0.958 (inactive) in assay [6].

Turning to `C=CC[C@]12N=C(c3ccc(OCCCO)cc3)O[C@H]1c1ccccc1N(C)C2=O`, the composite z-score in assay [1] is 1.57; in [5], 2.78; in [7], 0.28; in assay [8], 0.798; in assay [9] it was 0.725; in assay [10], 0.0488. Further, the z-score in assay [2] was -0.167 (inactive); in [3], -4.1 (inactive); in assay [4], 0.532 (inactive); in [6], -0.479 (inactive).

Take `C=CC[C@@]1(C(=O)O)N=C(c2ccc(OCCCO)cc2)O[C@@H]1c1ccccc1`: the composite z-score in [1] was 1.11; in [5] it was 3.22; in assay [7], -0.166; in [8], -0.0356; in assay [9] it was -0.645; in assay [10], -0.315. The z-score in assay [2] is 0.639 (inactive); in assay [3], -2.39 (inactive); in assay [4], -0.203 (inactive); in [6], 0.572 (inactive).

`COCC(=C=CC[C@H](O)c1cccc(OCCO)c1)C[C@H](O)c1ccccn1`: the composite z-score in assay [1] is 1.02; in [5] it was 1.88; in assay [7] it was -0.166; in assay [8] it was 0.704; in assay [9] it was 0.0673; in assay [10] it was 0.0149. For the same compound, the z-score in assay [2] is 0.941 (inactive); in [3], 0.44 (inactive); in assay [4], 0.371 (inactive); in assay [6] it was 0.559 (inactive).

For `CC(C)C(O)C1C=CC2C(=O)N(C)C(=O)C2N1N(c1ccccc1)c1ccccc1` (stereo not given), the composite z-score is -2.15 in [1]; 2.17 in assay [5]; 0.0443 in assay [7]; -0.306 in assay [8]; -0.853 in assay [9]; 0.102 in [10]. In addition, the z-score was 1.01 (inactive) in assay [2], 1.55 (inactive) in assay [3], 1.5 (inactive) in assay [4] and -0.573 (inactive) in assay [6].
